# Results taken from the supplement of paper PMC6555819.
# What was measured:
# Experiment in all cases: PBM binding z-score (relative to random genomic background probes); higher = stronger binding; sequences stand for … in GC…GCGATTGACAGCGTAGAATGAAGG
# [1] = test system: FXR:RXRa (NR concentration 270 nM, RXRa partner concentration 90 nM)
# Outline: (§1)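 Regression normalization was applied to scanned fluorescence from custom Agilent 4×180K protein-binding microarrays. Before scanning, arrays were incubated 1 h with ligand-free nuclear receptor dimers, and binding was detected with antibodies against each partner (one per run). Binding z-scores use the random background probes as reference.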
# [2] = test system: LXRa:RXRa (NR concentration 270 nM, RXRa partner concentration 90 nM)
# Outline: as §1
# [3] = test system: LXRa homodimer (NR concentration 270 nM)
# Outline: as §1
# [4] = test system: LXRb:RXRa (NR concentration 270 nM, RXRa partner concentration 90 nM)
# Outline: as §1
# [5] = test system: LXRb homodimer (NR concentration 270 nM)
# Outline: as §1
# [6] = test system: PPARa:RXRa (NR concentration 270 nM, RXRa partner concentration 90 nM)
# Outline: as §1
# [7] = test system: PPARg:RXRa (NR concentration 180 nM, RXRa partner concentration 90 nM)
# Outline: as §1
# [8] = test system: PPARg:RXRa 270nM:90nM, anti-RXR (NR concentration 270 nM, RXRa partner concentration 90 nM)
# Outline: as §1
# [9] = test system: PPARg:RXRa 30nM:10nM, anti-RXR (NR concentration 30 nM, RXRa partner concentration 10 nM)
# Outline: as §1
# [10] = test system: PPARg:RXRa 90nM:30nM, anti-RXR (NR concentration 90 nM, RXRa partner concentration 30 nM)
# Outline: as §1
# [11] = test system: PPARg:RXRa DBDmut IVT, anti-RXR (DBD mutation: RXRa K156A/R161A, NR concentration 270 nM, RXRa partner concentration 90 nM)
# Outline: as §1
# [12] = test system: PPARg:RXRa IVT, anti-PPARg (NR concentration 270 nM, RXRa partner concentration 90 nM)
# Outline: as §1
# [13] = test system: PPARg DBDmut:RXRa IVT, anti-PPARg (DBD mutation: PPARg1 K132A/R137A, NR concentration 270 nM, RXRa partner concentration 90 nM)
# Outline: as §1
# [14] = test system: PPARg DBDmut IVT, anti-PPARg (DBD mutation: PPARg1 K132A/R137A, NR concentration 270 nM)
# Outline: as §1
# [15] = test system: PPARg homodimer (NR concentration 180 nM)
# Outline: as §1
# [16] = test system: PXR:RXRa (NR concentration 270 nM, RXRa partner concentration 90 nM)
# Outline: as §1
# [17] = test system: PXR homodimer (NR concentration 270 nM)
# Outline: as §1
# [18] = test system: RARa:RXR (NR concentration 270 nM, RXRa partner concentration 90 nM)
# Outline: as §1
# [19] = test system: RARa homodimer (NR concentration 270 nM)
# Outline: as §1
# [20] = test system: RARb:RXRa (NR concentration 270 nM, RXRa partner concentration 90 nM)
# Outline: as §1
Sequence,PBM binding z-score [1],PBM binding z-score [2],PBM binding z-score [3],PBM binding z-score [4],PBM binding z-score [5],PBM binding z-score [6],PBM binding z-score [7],PBM binding z-score [8],PBM binding z-score [9],PBM binding z-score [10],PBM binding z-score [11],PBM binding z-score [12],PBM binding z-score [13],PBM binding z-score [14],PBM binding z-score [15],PBM binding z-score [16],PBM binding z-score [17],PBM binding z-score [18],PBM binding z-score [19],PBM binding z-score [20]
AGAACGAGGGCAATGAGTTGATCGCACGGGTGGC,0.0662,0.0988,-0.712,-0.452,-0.58,1.33,1.16,0.618,-0.283,0.0795,2.79,2.63,0.67,0.015,-0.315,1.75,5.1,0.134,-0.671,2
TCTTGTAGATCAAGCAGATTAAGAAAGCCTGAGT,0.096,-0.059,-0.156,0.0422,-0.403,0.442,-0.257,1.19,2.63,2.02,1.46,0.135,-0.162,0.384,-0.288,0.232,-0.000804,0.536,-0.326,-0.301
AGAATGAGGTTAGACGTAGATCAGGGAAGAAAGT,0.755,0.774,0.0351,0.67,-0.107,2.02,0.989,1.22,0.406,0.527,3.27,1.52,0.96,1.16,0.901,0.631,0.578,1.17,0.74,1.21
ATCGAAAGGTCGACGAGGTGAGTAGACACCGTTT,4.89,3.41,-0.158,2.75,0.205,4.45,3.11,3.63,1.22,2.45,0.417,2.09,0.633,0.273,1.49,2.93,0.455,3.91,0.813,3.89
ATATGTAGGTTATCGGATCATTCAGTTTGCGCAT,0.778,1.32,0.544,0.974,0.803,3.32,4.5,4.3,2.14,3.56,7.18,6.73,2.24,2.07,1.46,0.908,0.884,1.05,1.48,0.993
CGTCGAAGGTCAGCAGGTCAGTGAAAGCGACGTG,5.54,3.8,0.42,3.06,-0.433,4.76,4.28,4.81,1.5,2.88,2.98,3.25,-0.047,-1.4,4.2,3.44,0.233,4.8,1.59,5.24
AGAATGAGGTTATTAAGATCAAGGAATTGCGGTC,1.4,1.67,0.35,1.5,0.176,2.85,1.82,2.2,0.602,1.6,2.9,2.73,1.27,0.466,0.735,1.37,0.527,1.58,1.15,1.45
